Test results as given in PubChem BioAssay (Tox21).
Results filed as inconclusive are left out. Activity calls are given as the source filed them. Unless noted, calls come from the whole dose curve.

Experiments:
[1] = Nuclear factor erythroid 2-related factor 2/antioxidant responsive element (Nrf2/ARE) small molecule agonists: qHTS cell viability counter screen in human keratinocytes (AID 1919968; active = well fitted curve in the direction sought with a large enough effect in the repeat runs; an effect the other way counts as inactive or inconclusive; note: nearly all actives have a fitted effect of over 55% in size; note: potency is the fitted concentration of half-maximal effect)
Summary of the method: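 Cells of the KeratinoSens line were plated at 1,500 per well and left for 5 h before compound transfer from DMSO stocks. After a 23 h incubation (37 C, 5% CO2), CellTiter-Fluor was added. Signal was taken as fluorescence intensity 1 h later.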

[2] = biological target: Gonadotropin-releasing hormone receptor (Homo sapiens) (UniProt P30968); experiment: Human gonadotropin-releasing hormone receptor (GnRHR) small molecule agonists, calcium flux assay in GnRHR-HEK293 cells (AID 1920063); note: nearly all actives have a fitted effect of over 35% in size
Summary of the method: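 Compounds dissolved in DMSO are pin-transferred onto dye-loaded GnRHR-HEK293 cells, which were seeded 18 h before at 37 C/5% CO2. Calcium signal is read as fluorescence intensity at 1 s intervals for 3 min.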

[3] = biological target: KiSS-1 receptor (Homo sapiens) (UniProt Q969F8); experiment: Human kisspeptin (KISS1R) small molecule agonists, calcium flux assay in KISS1R-HEK293 cells (AID 1920064; active = well fitted curve in the direction sought with a large enough effect in the repeat runs; an effect the other way counts as inactive or inconclusive)
Summary of the method: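 Cell line: HEK293, stable human KISS1R. Dye loading 1 h at 37 C after 18 h culture. Read: kinetic fluorescence, 480/540 nm, 3 min at 1 s intervals.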

[4] = G protein-coupled receptor (GPCR) small molecule agonists, calcium flux assay: HEK293 wild type cell line counter screen (AID 1920065)
Summary of the method: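 Tox21 10K compounds, 15 concentrations each in triplicate, pin-transferred in DMSO onto dye-loaded cells; kinetic read at 480/540 nm for 3 min, 1 s intervals.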

[5] = p53 small molecule agonists, cell-based qHTS assay with human liver microsomes (AID 1963577)
Summary of the method: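 Fluorescence of the beta-lactamase reporter in p53RE-bla cells, detected with LiveBLAzer substrate (2 h, room temperature, dark), served as the read-out after 16 h compound exposure at 37 C with human liver microsomes and NADPH, each 0.5 mg/mL final.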

[6] = p53 small molecule agonists, cell-based qHTS assay with rat liver microsomes (AID 1963578)
Summary of the method: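 Cells carrying a p53 response element–beta-lactamase reporter were plated and rested 5 h, then dosed with compound in DMSO plus rat liver microsomes and NADPH, each at 0.5 mg/mL final. After 16 h at 37 C, LiveBLAzer substrate was added for 2 h.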

[7] = p53 small molecule agonists, cell-based qHTS assay with human liver microsomes: qHTS cell viability counter screen (AID 1963579); note: nearly all actives have a fitted effect of over 45% in size
Summary of the method: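 Cytotoxicity counter screen: p53RE-bla, 4,000 cells/well; 5 h settle, 37 C/5% CO2; cpd + HLM 0.5 mg/mL + NADPH 0.5 mg/mL (final); 16 h, 37 C; CellTiter-Glo, 30 min RT, luminescence.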

[8] = p53 small molecule agonists, cell-based qHTS assay with rat liver microsomes: qHTS cell viability counter screen (AID 1963580); note: nearly all actives have a fitted effect of over 45% in size
Summary of the method: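 Cytotoxicity counter screen: intracellular ATP read by CellTiter-Glo luminescence in the p53 reporter wells. HCT-116 p53RE-bla cells were treated for 16 h at 37 C alongside rat liver microsomes and NADPH, each 0.5 mg/mL final.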

[9] = p53 small molecule agonists, cell-based qHTS assay: qHTS cell viability counter screen (AID 1963581); note: nearly all actives have a fitted effect of over 45% in size; note: potency is the fitted concentration of half-maximal effect
Summary of the method: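 ATP content measured by luminescence in HCT-116 p53RE-bla cells treated 16 h at 37 C, same wells as the reporter screen.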

[10] = biological target: 5-hydroxytryptamine receptor 2A (Homo sapiens) (UniProt P28223); experiment: 5-hydroxytryptamine receptor 2A (HTR2A) small molecule agonists, cell-based qHTS assay (AID 1963587); note: nearly all actives have a fitted effect of over 30% in size
Summary of the method: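 Kinetic calcium-flux fluorescence (2 min, 1 sec intervals) after compound addition in agonist mode. HTR2A-CHO cells were cultured 18 h, then dye-loaded 1 h at 37 C.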

[11] = biological target: Muscarinic acetylcholine receptor M1 (Homo sapiens) (UniProt P11229); experiment: Cholinergic receptor muscarinic 1 (CHRM1) small molecule antagonists, cell-based qHTS assay (AID 1963588); note: nearly all actives have a fitted effect of over 40% in size
Summary of the method: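 Compounds were tested at 15 concentrations in three independent runs. Dye-loaded CHRM1-CHO cells were exposed 5 min at room temperature before stimulation by acetylcholine added at 50nM. Intracellular calcium was read kinetically on FDSS for 3 min.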

[12] = biological target: Muscarinic acetylcholine receptor M1 (Homo sapiens) (UniProt P11229); experiment: Cholinergic receptor muscarinic 1 (CHRM1) small molecule agonists, cell-based qHTS assay (AID 1963589); note: nearly all actives have a fitted effect of over 35% in size
Summary of the method: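 Homogeneous fluorescence calcium flux, agonist mode. Human M1-expressing CHO cells; compound dosed at 15 concentrations, three independent runs; signal sampled every 1 sec.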

[13] = cAMP Responsive Elements (CRE) small molecule agonists, cell-based qHTS assay (AID 1963590)
Summary of the method: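 HEK 293T cells stably bearing CRE-bla were plated at 2,000 cells per well and rested 18 h. Compounds, positive controls or DMSO were added for 3 h at 37 C. LiveBLAzer B/G substrate was then loaded for 2 h at room temperature.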

[14] = cAMP Responsive Elements (CRE) small molecule antagonists, cell-based qHTS assay (AID 1963591; active = well fitted inhibition curve with a large enough effect in the signal ratio in the repeat runs, not every such curve was filed as active; the % refers to the signal ratio; note: potency is the fitted concentration of half-maximal effect)
Summary of the method: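 First, CRE-bla HEK293T cells settled 18 h at 37 C. Next, compound and 0.25 uM final NKH477 were applied for 3 h. Last, LiveBLAzer B/G substrate was loaded for 2 h at room temperature.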

[15] = biological target: Beta-2 adrenergic receptor (Homo sapiens) (UniProt P07550); experiment: Adrenergic beta2 receptor (ADRB2) small molecule antagonists, cell-based qHTS assay (AID 1963592); note: nearly all actives have a fitted effect of over 50% in size; note: potency is the fitted concentration of half-maximal effect; for activity change, negative = inhibition: series mostly up to about 92 µM
Summary of the method: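 Assay format: CHO-ADRB2 cells, 18-20hr seeding at 37C/5% CO2, then compound plus 1nM isoproterenol agonist mix for 0.5hr RT. Homogeneous time-resolved fluorescence cAMP detection after 1hr, expressed as 665/615 nm ratio.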

[16] = biological target: D(2) dopamine receptor (Homo sapiens) (UniProt P14416); experiment: Dopamine D2 receptor (DRD2) small molecule agonists, cell-based qHTS assay (AID 1963594); note: nearly all actives have a fitted effect of over 35% in size; note: potency is the fitted concentration of half-maximal effect
Summary of the method: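 cAMP accumulation in DRD2-HEK293 cells measured by HTRF after 1 h detection; compounds added 10 min before NKH477 (200nM […]) forskolin-analogue stimulation, 30 min at room temperature, with Ro20-1724 present at 0.1 mM final.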

[17] = biological target: D(2) dopamine receptor (Homo sapiens) (UniProt P14416); experiment: Dopamine D2 receptor (DRD2) small molecule antagonists, cell-based qHTS assay (AID 1963595; active = well fitted inhibition curve with a large enough effect in the signal ratio in the repeat runs, with a control signal flat; the % refers to the signal ratio)
Summary of the method: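 Readout: HTRF cAMP, cAMP-d2 competing with cellular cAMP for anti-cAMP cryptate, read after 1 h. Cells: DRD2-HEK293. Conditions: 0.1 mM Ro20-1724, 12 nM quinpirole, 200 nM NKH477, 30 min RT.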

[18] = biological target: 5-hydroxytryptamine receptor 2A (Homo sapiens) (UniProt P28223); experiment: 5-hydroxytryptamine receptor 2A (HTR2A) small molecule antagonists, cell-based qHTS assay (AID 1963586); note: nearly all actives have a fitted effect of over 45% in size
Summary of the method: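 CHO cells stably expressing human HTR2A were plated for 18 h at 37 C, then loaded with calcium dye for 1 h. Compounds were preincubated 5 min at room temperature before DOI (4 nM solution) was added. Kinetic fluorescence was read for 3 min.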

[19] = p53 small molecule agonists, cell-based qHTS assay (AID 1963582; active = well fitted activation curve with a large enough effect in the signal ratio in the repeat runs, not every such curve was filed as active; the % refers to the signal ratio)
Summary of the method: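 16 h compound exposure (37 C) of p53 response element–bla cells, preceded by 5 h recovery at 37 C/5% CO2; read-out via LiveBLAzer B/G FRET substrate, 2 h RT, fluorescence intensity.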

[20] = biological target: Beta-2 adrenergic receptor (Homo sapiens) (UniProt P07550); experiment: Adrenergic beta2 receptor (ADRB2) small molecule agonists, cell-based qHTS assay (AID 1963593);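 note: CHO cells stably overexpressing human ADRB2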
Summary of the method: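 CHO cells stably over-expressing ADRB2 were plated overnight at 37C, then dosed with compounds plus a stimulation mix containing 100uM IBMX and 25uM Ro-20-1724 for 0.5hr at room temperature. cAMP was measured by HTRF competition, 1hr.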
% is set by controls: 0 for no effect and ±100 for the full control effect.

Gonadotropin-releasing hormone receptor (Homo sapiens), sequence (P30968 whole entry, looked up): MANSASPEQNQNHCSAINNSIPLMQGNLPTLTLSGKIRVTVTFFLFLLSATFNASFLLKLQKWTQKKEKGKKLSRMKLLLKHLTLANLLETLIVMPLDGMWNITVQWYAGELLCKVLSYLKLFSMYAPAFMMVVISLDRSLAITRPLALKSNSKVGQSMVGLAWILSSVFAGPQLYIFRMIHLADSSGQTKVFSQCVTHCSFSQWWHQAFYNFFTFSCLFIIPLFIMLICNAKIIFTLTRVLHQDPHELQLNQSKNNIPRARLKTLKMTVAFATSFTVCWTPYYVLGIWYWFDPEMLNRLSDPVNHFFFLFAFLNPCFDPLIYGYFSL
Muscarinic acetylcholine receptor M1 (Homo sapiens), sequence (P11229 whole entry, looked up): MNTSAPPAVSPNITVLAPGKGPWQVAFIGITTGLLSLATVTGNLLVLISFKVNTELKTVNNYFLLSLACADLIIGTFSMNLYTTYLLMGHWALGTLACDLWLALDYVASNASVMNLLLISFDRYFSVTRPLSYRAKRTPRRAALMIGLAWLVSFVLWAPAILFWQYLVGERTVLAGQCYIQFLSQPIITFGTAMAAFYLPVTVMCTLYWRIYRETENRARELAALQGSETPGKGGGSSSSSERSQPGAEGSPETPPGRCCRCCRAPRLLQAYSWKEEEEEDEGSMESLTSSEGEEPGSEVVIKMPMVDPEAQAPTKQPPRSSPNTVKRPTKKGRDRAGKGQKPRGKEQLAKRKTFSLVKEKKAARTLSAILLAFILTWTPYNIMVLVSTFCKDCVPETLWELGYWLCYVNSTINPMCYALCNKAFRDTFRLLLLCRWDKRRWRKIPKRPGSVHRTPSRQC
5-hydroxytryptamine receptor 2A (Homo sapiens), sequence (P28223 whole entry, looked up): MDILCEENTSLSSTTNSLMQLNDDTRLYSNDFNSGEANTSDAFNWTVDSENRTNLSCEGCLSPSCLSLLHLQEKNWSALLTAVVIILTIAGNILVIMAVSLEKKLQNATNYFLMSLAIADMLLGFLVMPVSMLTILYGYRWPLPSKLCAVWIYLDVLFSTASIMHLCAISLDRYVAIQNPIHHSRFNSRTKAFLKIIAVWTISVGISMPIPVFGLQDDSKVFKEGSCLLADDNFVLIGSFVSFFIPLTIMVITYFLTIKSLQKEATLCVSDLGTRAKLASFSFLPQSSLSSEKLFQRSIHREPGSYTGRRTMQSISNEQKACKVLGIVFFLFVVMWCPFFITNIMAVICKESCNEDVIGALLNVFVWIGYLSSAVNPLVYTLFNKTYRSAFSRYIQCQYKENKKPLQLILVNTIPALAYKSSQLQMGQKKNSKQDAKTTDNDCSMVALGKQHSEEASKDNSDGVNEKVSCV
Beta-2 adrenergic receptor (Homo sapiens), sequence (P07550 whole entry, looked up): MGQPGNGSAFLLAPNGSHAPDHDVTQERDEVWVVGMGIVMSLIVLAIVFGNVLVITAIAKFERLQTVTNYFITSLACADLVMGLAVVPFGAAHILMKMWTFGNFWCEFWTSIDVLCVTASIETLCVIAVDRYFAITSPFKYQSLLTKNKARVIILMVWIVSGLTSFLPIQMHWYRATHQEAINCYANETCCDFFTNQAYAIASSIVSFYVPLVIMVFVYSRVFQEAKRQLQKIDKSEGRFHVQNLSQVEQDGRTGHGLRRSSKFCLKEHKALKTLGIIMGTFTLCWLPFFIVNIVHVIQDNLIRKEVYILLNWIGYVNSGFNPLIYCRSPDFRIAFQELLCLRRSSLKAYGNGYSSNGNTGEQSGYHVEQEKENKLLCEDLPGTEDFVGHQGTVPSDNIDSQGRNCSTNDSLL
KiSS-1 receptor (Homo sapiens), sequence (Q969F8 whole entry, looked up): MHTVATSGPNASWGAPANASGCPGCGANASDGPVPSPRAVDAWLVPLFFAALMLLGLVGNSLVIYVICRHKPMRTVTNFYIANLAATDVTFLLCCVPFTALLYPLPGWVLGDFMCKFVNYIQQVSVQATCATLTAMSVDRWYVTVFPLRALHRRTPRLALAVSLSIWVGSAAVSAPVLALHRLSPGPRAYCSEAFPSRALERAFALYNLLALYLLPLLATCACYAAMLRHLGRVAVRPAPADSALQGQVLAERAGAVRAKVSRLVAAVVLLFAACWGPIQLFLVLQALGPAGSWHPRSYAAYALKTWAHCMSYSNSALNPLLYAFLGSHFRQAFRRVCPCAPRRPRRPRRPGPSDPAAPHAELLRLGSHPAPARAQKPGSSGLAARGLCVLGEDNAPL
D(2) dopamine receptor (Homo sapiens), sequence (P14416 whole entry, looked up): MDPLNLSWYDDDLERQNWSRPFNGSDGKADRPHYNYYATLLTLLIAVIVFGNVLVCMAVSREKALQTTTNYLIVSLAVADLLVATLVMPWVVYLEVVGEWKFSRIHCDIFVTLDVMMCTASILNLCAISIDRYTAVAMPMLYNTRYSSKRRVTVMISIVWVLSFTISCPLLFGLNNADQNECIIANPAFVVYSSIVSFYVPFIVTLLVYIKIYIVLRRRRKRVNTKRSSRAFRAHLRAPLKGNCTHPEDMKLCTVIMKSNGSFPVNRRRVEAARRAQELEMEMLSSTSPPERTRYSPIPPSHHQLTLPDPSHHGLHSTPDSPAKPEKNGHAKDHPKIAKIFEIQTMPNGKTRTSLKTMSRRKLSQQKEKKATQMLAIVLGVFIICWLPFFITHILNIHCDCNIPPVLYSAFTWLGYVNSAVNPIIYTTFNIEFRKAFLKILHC

CCN(CC)CC
inactive: Potency [1] | Potency [2] | Potency [3] | Potency [4] | Potency [5] | Potency [6] | Potency [7] | Potency [8] | Potency [9] | Potency [10] | Potency [11] | Potency [12] | Potency [13] | Potency [14] | Potency [15] | Potency [16] | Potency [17]

Brc1cc2ccccc2c2ccccc12
active: Potency [1] 30.9 µM
inactive: Potency [2] | Potency [3] | Potency [4] | Potency [5] | Potency [6] | Potency [7] | Potency [8] | Potency [9] | Potency [18] | Potency [10] | Potency [11] | Potency [12] | Potency [13] | Potency [16] | Potency [17]

CC(C)COC(=O)c1ccc(O)cc1
inactive: Potency [1] | Potency [2] | Potency [3] | Potency [4] | Potency [5] | Potency [6] | Potency [7] | Potency [8] | Potency [19] | Potency [18] | Potency [10] | Potency [11] | Potency [12] | Potency [15] | Potency [17]

CCN(Cc1cccc(S(=O)(=O)O)c1)c1ccc(C(=C2C=CC(=[N+](CC)Cc3cccc(S(=O)(=O)[O-])c3)C=C2)c2ccccc2)cc1
inactive: Potency [1] | Potency [2] | Potency [3] | Potency [4] | Potency [5] | Potency [6] | Potency [7] | Potency [8] | Potency [19] | Potency [18] | Potency [10] | Potency [11] | Potency [12] | Potency [13] | Potency [15] | Potency [16] | Potency [17]

O=C(Nc1ccc(Oc2ccc(Cl)cc2)c(Cl)c1)c1cc(I)cc(I)c1O
active: Potency [1] 26.6 µM | Potency [9] 5 µM
inactive: Potency [2] | Potency [3] | Potency [4] | Potency [5] | Potency [6] | Potency [7] | Potency [8] | Potency [18] | Potency [10] | Potency [11] | Potency [14] | Potency [15] | Potency [16] | Potency [17]

CCN1/C(=C/C=C/c2sc3ccccc3[n+]2CC)Sc2ccccc21
inactive: activity change [2] -1.77% [at 11.8 µM, active compounds read high] | activation [3] -1.63% [at 15.8 µM] | activation [4] -0.0412% [at 11.8 µM] | activation [5] 15.3% [at 13.5 µM] | activation [6] 2.93% [at 13.6 µM] | activity change, negative = cytotoxicity [7] 8.44% [at 13.5 µM] | activity change, negative = cytotoxicity [8] 1.97% [at 13.5 µM] | activity change, negative = cytotoxicity [9] 1.06% [at 13.5 µM] | activity, negative = inhibition [18] -18.6% [at 12.7 µM] | activity, negative = inhibition [11] -35.2% [at 12.6 µM] | activation [12] -0.119% [at 15.8 µM] | activity change, negative = inhibition [17] -0.0645% [at 18.9 µM]
active: Potency [1] 3.26 µM | Potency [14] 11.6 µM | Potency [15] 5.8 µM | Potency [16] 14.6 µM

CN(C)CCCN1c2ccccc2Sc2ccc(Cl)cc21
active: Potency [1] 54.5 µM
inactive: Potency [2] | Potency [3] | Potency [4] | Potency [5] | Potency [6] | Potency [7] | Potency [8] | Potency [15] | Potency [16]

CC(C(=O)O)c1ccc2c(c1)[nH]c1ccc(Cl)cc12 (configuration not stated)
inactive: Potency [1] | Potency [2] | Potency [3] | Potency [4] | Potency [5] | Potency [6] | Potency [7] | Potency [8] | Potency [9] | Potency [18] | Potency [10] | Potency [11] | Potency [15] | Potency [20] | Potency [16]
